From ChEMBL document CHEMBL2218924, “A broad activity screen in support of a chemogenomic map for kinase signalling research and drug discovery” (Biochem J, 2013) come the findings set out here.

Each structure is given as a SMILES string.

The target in assay [1] is Vascular endothelial growth factor receptor 3 (Homo sapiens) (UniProt P35916). As to conditions: at 10 µM.
Assay [2] addresses Macrophage colony-stimulating factor 1 receptor (Homo sapiens) (UniProt P07333). Conditions: at 1 µM.
Assay [3] has the same target. Conditions: at 10 µM.
Assay [4] has as its target Tyrosine-protein kinase Fyn (Homo sapiens) (UniProt P06241). Conditions: at 1 µM.
The target is the same in assay [5]. Conditions: at 10 µM.
Assay [6] has as its target T1, Mitogen-activated protein kinase kinase kinase kinase 2 (Homo sapiens) (UniProt Q12851).
T1 sequence (whole entry): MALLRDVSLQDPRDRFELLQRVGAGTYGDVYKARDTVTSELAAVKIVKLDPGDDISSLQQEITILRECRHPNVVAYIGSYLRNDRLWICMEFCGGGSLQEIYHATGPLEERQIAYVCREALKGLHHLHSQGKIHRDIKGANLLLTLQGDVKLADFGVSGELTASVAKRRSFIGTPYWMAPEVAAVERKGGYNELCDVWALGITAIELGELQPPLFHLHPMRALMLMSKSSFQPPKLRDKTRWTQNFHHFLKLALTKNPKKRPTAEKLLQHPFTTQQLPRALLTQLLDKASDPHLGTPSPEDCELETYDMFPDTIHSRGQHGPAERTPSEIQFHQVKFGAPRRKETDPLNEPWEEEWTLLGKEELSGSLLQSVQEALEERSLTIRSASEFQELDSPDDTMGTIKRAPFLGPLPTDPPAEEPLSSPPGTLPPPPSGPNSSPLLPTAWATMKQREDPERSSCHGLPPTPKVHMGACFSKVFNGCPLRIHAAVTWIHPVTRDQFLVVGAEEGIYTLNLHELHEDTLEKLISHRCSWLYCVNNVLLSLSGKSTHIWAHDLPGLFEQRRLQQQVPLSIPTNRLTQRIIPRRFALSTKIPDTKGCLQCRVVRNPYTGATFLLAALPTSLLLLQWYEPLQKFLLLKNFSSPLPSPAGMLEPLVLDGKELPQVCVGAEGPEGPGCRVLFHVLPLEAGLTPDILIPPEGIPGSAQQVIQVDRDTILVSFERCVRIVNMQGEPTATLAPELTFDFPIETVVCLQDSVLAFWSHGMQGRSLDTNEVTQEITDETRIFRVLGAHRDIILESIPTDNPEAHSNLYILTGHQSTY
As to conditions: at 1 µM.

The target of assay [7] is T1, Mitogen-activated protein kinase kinase kinase kinase 2 (Homo sapiens). Conditions: at 10 µM.
Assay [8] has as its target G protein-coupled receptor kinase 5 (Homo sapiens) (UniProt P34947). As to conditions: at 10 µM.
The target in assay [9] is G protein-coupled receptor kinase 6 (Homo sapiens) (UniProt P43250). Conditions: at 10 µM.
Assay [10] concerns the target T2, Rhodopsin kinase GRK7 (Homo sapiens) (UniProt Q8WTQ7).
T2 sequence (whole entry): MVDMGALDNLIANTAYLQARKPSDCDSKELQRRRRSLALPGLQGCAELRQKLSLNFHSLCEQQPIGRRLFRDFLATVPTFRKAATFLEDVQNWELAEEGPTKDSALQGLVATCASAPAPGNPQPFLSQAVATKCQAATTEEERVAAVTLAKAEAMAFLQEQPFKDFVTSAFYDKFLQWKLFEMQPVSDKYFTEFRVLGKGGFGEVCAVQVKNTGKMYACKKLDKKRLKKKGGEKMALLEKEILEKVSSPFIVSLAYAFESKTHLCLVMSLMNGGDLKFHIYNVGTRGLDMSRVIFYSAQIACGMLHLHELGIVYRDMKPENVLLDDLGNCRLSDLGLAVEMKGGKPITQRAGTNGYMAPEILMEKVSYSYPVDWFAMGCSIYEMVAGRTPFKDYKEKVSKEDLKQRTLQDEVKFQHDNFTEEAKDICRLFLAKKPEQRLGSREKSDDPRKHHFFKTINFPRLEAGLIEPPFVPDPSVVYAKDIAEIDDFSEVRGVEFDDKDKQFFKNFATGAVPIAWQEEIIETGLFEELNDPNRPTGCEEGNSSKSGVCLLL
Conditions: at 1 µM.

The target of assay [11] is T2, Rhodopsin kinase GRK7 (Homo sapiens). As to conditions: at 10 µM.
The target in assay [12] is Glycogen synthase kinase-3 beta (Homo sapiens) (UniProt P49841). Conditions: at 1 µM.
Assay [13] has the same target. As to conditions: at 10 µM.
In assay [14] the target is Homeodomain-interacting protein kinase 1 (Homo sapiens) (UniProt Q86Z02). Conditions: at 1 µM.
The target is the same in assay [15]. As to conditions: at 10 µM.
Assay [16] addresses Homeodomain-interacting protein kinase 2 (Homo sapiens) (UniProt Q9H2X6). Conditions: at 1 µM.
Assay [17] has the same target. Conditions: at 10 µM.
The target of assay [18] is Homeodomain-interacting protein kinase 3 (Homo sapiens) (UniProt Q9H422). Conditions: at 1 µM.
Assay [19] deals with Glycogen synthase kinase-3 alpha (Homo sapiens) (UniProt P49840). Conditions: at 1 µM.
For assay [20] the target is unchanged. As to conditions: at 10 µM.

Chain of Tyrosine-protein kinase Fyn (Homo sapiens) (P06241 2-537 limits assumed): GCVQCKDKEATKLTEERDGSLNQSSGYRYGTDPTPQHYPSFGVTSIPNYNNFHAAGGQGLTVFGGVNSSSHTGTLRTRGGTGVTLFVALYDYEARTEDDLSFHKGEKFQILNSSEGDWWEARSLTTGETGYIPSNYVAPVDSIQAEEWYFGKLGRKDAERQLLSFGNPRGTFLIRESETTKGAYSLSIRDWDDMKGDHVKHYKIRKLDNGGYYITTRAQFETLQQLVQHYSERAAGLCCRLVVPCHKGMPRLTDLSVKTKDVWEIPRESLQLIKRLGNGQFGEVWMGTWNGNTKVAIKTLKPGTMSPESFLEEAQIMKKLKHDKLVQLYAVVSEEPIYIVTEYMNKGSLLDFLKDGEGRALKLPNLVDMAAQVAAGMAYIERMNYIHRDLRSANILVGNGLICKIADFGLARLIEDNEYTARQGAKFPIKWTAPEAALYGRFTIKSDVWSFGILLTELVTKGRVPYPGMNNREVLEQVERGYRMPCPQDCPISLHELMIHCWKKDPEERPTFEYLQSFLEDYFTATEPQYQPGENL
Chain of Glycogen synthase kinase-3 beta (Homo sapiens) (P49841 whole entry, looked up): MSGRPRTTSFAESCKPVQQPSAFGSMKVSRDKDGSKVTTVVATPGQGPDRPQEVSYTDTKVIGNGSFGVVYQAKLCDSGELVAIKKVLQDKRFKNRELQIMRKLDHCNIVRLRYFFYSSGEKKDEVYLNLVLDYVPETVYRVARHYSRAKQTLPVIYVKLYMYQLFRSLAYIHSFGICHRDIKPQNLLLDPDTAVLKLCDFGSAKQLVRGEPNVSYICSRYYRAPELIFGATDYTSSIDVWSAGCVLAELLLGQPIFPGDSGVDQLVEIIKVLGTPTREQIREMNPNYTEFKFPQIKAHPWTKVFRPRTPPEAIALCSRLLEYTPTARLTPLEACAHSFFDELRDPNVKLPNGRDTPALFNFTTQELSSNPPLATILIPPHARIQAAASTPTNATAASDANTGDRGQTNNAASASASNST
Chain of Macrophage colony-stimulating factor 1 receptor (Homo sapiens) (P07333 whole entry): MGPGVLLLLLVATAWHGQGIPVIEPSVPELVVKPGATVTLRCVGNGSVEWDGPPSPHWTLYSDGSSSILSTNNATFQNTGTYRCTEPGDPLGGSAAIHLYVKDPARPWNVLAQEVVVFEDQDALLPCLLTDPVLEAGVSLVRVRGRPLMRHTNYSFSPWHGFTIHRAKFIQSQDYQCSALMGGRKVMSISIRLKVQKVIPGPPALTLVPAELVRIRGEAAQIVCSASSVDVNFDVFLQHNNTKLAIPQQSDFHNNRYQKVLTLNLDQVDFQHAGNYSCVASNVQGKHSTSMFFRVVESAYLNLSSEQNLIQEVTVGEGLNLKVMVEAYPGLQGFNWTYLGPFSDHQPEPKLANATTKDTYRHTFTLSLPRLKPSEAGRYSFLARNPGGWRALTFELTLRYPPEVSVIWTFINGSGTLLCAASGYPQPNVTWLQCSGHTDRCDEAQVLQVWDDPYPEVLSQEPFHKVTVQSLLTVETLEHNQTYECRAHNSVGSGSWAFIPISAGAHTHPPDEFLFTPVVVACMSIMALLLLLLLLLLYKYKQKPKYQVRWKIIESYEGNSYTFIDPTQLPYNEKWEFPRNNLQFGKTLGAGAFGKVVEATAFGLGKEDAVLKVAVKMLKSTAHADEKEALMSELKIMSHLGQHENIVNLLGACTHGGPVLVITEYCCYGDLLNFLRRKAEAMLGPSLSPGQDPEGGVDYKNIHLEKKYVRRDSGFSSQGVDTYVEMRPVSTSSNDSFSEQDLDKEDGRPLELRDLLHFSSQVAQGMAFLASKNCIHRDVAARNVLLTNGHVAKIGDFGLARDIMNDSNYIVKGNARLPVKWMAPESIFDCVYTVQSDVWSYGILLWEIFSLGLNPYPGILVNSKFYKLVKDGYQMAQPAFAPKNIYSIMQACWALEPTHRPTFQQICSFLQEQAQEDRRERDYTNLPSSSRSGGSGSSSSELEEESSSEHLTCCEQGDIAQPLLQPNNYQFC
Chain of Homeodomain-interacting protein kinase 3 (Homo sapiens) (Q9H422 whole entry, looked up): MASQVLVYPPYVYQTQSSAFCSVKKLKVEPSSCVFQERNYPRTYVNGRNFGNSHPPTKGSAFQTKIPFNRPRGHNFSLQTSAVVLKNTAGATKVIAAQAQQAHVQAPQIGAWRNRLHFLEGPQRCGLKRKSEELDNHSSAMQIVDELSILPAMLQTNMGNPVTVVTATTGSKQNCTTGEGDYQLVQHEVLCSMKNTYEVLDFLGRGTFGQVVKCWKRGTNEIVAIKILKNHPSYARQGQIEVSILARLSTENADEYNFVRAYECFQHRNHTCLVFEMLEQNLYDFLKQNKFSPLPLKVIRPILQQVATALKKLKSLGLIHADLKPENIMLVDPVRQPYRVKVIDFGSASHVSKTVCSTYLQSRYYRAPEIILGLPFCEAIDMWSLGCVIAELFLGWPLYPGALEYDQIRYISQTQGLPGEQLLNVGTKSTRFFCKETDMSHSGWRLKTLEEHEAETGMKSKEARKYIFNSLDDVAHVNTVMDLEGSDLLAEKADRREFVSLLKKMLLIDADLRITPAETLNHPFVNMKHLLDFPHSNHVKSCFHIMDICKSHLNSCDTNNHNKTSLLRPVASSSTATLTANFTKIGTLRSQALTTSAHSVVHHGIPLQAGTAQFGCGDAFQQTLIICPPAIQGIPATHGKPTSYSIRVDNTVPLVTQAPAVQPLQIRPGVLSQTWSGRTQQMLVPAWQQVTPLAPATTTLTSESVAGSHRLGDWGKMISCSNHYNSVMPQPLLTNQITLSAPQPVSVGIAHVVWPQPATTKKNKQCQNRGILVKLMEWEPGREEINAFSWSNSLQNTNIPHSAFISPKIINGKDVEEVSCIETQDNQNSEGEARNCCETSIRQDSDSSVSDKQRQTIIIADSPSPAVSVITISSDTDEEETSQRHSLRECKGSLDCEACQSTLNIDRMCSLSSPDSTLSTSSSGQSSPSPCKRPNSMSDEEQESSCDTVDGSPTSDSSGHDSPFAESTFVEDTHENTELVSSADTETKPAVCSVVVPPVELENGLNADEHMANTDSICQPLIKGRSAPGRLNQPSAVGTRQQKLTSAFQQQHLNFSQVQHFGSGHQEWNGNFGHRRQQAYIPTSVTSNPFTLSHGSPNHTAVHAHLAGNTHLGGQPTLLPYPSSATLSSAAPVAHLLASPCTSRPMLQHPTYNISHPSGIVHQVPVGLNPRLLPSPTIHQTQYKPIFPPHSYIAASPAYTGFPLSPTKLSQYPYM
Chain of G protein-coupled receptor kinase 5 (Homo sapiens) (P34947 whole entry, looked up): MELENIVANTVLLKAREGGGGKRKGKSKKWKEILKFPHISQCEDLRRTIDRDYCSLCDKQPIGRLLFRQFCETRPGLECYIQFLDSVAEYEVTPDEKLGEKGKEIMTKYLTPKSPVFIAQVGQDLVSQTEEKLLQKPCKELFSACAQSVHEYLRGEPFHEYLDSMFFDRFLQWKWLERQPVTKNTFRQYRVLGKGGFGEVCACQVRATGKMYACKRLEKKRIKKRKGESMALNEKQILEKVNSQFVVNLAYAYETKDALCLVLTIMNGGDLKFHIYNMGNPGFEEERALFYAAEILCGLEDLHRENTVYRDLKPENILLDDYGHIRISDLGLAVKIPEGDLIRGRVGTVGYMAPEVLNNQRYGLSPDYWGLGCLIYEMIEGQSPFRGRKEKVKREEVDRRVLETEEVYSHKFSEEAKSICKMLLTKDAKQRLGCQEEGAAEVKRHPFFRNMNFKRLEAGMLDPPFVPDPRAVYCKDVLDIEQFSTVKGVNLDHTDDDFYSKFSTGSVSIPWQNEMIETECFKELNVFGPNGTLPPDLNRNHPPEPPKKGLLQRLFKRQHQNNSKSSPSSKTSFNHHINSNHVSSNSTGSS
Chain of Homeodomain-interacting protein kinase 1 (Homo sapiens) (Q86Z02 whole entry, looked up): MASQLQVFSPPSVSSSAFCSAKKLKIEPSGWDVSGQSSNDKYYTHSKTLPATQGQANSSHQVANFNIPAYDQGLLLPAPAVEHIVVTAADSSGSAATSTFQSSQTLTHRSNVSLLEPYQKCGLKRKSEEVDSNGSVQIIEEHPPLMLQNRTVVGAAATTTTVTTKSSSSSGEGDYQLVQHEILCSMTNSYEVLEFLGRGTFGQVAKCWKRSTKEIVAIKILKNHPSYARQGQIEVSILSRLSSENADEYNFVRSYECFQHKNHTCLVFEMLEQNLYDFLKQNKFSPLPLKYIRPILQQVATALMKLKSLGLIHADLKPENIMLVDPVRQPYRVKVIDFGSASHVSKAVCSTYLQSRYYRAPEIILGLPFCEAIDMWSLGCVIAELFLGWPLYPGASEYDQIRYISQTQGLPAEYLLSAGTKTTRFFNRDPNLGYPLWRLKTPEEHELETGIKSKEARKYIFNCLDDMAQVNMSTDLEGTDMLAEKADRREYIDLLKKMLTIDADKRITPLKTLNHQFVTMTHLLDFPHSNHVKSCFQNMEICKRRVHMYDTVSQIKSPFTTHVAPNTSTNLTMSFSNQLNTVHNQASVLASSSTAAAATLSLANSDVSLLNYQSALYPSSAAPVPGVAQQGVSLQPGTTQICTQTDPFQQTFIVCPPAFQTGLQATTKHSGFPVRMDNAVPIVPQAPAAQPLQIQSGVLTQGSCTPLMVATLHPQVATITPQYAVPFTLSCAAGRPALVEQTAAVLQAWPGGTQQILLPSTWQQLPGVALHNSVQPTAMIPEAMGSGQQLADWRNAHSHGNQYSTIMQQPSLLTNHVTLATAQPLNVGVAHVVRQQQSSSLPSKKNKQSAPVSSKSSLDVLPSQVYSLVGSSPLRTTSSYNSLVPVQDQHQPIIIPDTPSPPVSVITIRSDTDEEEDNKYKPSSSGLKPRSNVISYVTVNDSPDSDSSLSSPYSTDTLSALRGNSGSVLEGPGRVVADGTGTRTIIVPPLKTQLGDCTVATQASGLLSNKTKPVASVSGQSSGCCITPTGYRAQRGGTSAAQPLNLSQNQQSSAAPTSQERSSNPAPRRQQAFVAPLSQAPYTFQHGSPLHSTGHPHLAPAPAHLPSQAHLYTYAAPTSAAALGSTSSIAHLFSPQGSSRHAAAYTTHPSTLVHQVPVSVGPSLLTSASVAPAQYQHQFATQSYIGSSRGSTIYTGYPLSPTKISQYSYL

Take `O=c1cc(N2CCNCC2)oc2c(-c3ccccc3)cccc12`: the residual activity in assay [1] is 90%; in assay [2] it was 61%; in assay [3], 78%; in assay [4], 88%; in assay [5], 88%; in [6] it was 90%. Further, the residual activity in assay [7] is 83%; in assay [8], 104%; in assay [9], 84%; in assay [10] it was 95%; in assay [11], 84%; in assay [12], 78%. The residual activity in assay [13] is 84%; in assay [14], 101%; in [15], 96%; in [16], 97%; in assay [17], 90%; in assay [18], 90%.

With `CN(C)S(=O)(=O)c1ccc2c(c1)/C(=C/c1cc3c([nH]1)CCCC3)C(=O)N2`, the residual activity is 46% in [1]; 4% in assay [2]; 0% in assay [3]; 22% in [4]; 24% in assay [5]; 5% in assay [6]. Further, the residual activity in assay [7] was 5%; in [8], 84%; in assay [11] it was 78%; in assay [19], 97%; in assay [20] it was 94%; in [12], 112%. The residual activity in assay [13] turned out to be 94%; in [16], 97%; in assay [17] it was 90%; in assay [18], 99%.

As to `O=C(c1cc2cc(O)ccc2[nH]1)c1cc2cc(O)ccc2[nH]1`, the residual activity turned out to be 1% in assay [1]; 54% in assay [2]; 10% in assay [3]; 7% in [4]; 1% in assay [5]; 24% in assay [6]. Also, the residual activity in [7] is 4%; in assay [8], 82%; in assay [9], 78%; in assay [10], 75%; in [11], 54%; in assay [20], 26%. For the same molecule, the residual activity in assay [12] turned out to be 59%; in assay [13], 20%; in assay [16], 83%; in assay [17] it was 28%; in [18], 76%.

As to `CCCCc1c(-c2ccc(OC)cc2)[nH]c2nccnc12`, the residual activity in assay [1] is 3%; in assay [2] it was 14%; in assay [3] it was 8%; in assay [4], 40%; in assay [5], 37%; in assay [6], 22%. For the same molecule, the residual activity came to 32% in [7]; 77% in [10]; 92% in assay [11]; 46% in [19]; 41% in assay [20]; 52% in assay [12]. Also, the values for the residual activity in assay [13], in assay [17] and in assay [18] were 71%, 90% and 106%, respectively.

Turning to `O=C(O)/C=C/c1cc(Br)c(Br)c(Br)c1Br`, the residual activity in [1] is 27%; in assay [2], 79%; in assay [3] it was 62%; in assay [4] it was 89%; in assay [5], 88%; in [6], 100%. The residual activity in assay [7] stood at 72%; in assay [8] it was 91%; in assay [9], 84%; in [10], 105%; in [11], 95%; in assay [19], 93%. Besides, the residual activity turned out to be 51% in assay [20]; 125% in assay [12]; 106% in assay [13]; 93% in [14]; 53% in [15]; 83% in assay [16]. The figures for the residual activity in assay [17] and in assay [18] were 27% and 94%, respectively.

With `O=C1C(Cl)=C(N2C(=O)CCC2=O)C(=O)c2ccccc21`, the residual activity turned out to be 80% in assay [1]; 73% in assay [2]; 65% in [3]; 76% in assay [4]; 75% in assay [5]; 90% in assay [6]. In addition, the residual activity in assay [7] turned out to be 89%; in assay [8], 94%; in [9], 91%; in assay [10], 99%; in assay [11], 90%; in assay [12], 120%. Moreover, the residual activity is 93% in assay [13]; 89% in [15]; 102% in [16]; 92% in assay [17]; 93% in assay [18].

Regarding `CCCC(=O)Oc1ccc2[nH]c(C(=O)c3cc4ccccc4[nH]3)cc2c1`, the residual activity in assay [1] was determined as 68%; in [2] it was 78%; in [3], 83%; in assay [4], 78%; in assay [5], 89%; in assay [6], 86%. In addition, the residual activity came to 70% in assay [7]; 95% in assay [8]; 78% in [9]; 93% in [10]; 82% in assay [11]; 125% in assay [20]. In addition, the residual activity in assay [12] amounted to 99%; in assay [13], 95%; in assay [14], 98%; in assay [15], 103%; in [16], 102%; in [17] it was 100%. Further, the residual activity in assay [18] is 93%.

In the case of `Cc1cc(C)c(/C=C2\C(=O)Nc3ccccc32)[nH]1`, the residual activity amounted to 0% in [1]; 2% in assay [2]; 0% in assay [3]; 75% in assay [4]; 19% in assay [5]; 57% in [6]. Also, the residual activity in assay [7] was 11%; in [10], 74%; in [11] it was 60%; in assay [19], 106%; in [20], 124%; in assay [16], 80%. Besides, in assay [17], the residual activity stood at 39%.

Consider `N#Cc1c(NC(=O)c2cccc3ccccc23)sc2c1CCCC2`, for which the residual activity in assay [1] was 86%; in assay [2] it was 69%; in [3], 74%; in assay [4], 72%; in assay [5], 87%; in assay [7] it was 90%. For the same molecule, the residual activity was 98% in [8]; 90% in [9]; 84% in assay [19]; 80% in assay [20]; 100% in assay [13]; 99% in assay [18].

Take `CCN(CC)CCNC(=O)c1c(C)[nH]c(/C=C2\C(=O)Nc3ccc(Cl)cc32)c1C`: the residual activity in [1] came to 1%; in [2] it was 0%; in assay [3], 0%; in assay [4], 6%; in assay [5], 1%; in [6], 5%. In addition, the residual activity in [7] amounted to 0%; in assay [8], 33%; in [9], 17%; in assay [10], 57%; in [11], 9%; in assay [14] it was 32%. Besides, the residual activity in assay [15] is 4%; in assay [16], 6%; in assay [17], 1%; in assay [18], 9%.

As to `O=C1Cc2c([nH]c3ccc([N+](=O)[O-])cc23)-c2ccccc2N1`, the residual activity worked out at 32% in [1]; 33% in assay [2]; 26% in assay [3]; 20% in assay [4]; 0% in assay [5]; 2% in [6]. In addition, the residual activity in assay [7] is 5%; in assay [19], 1%; in assay [20], 2%; in assay [12], -1%; in assay [13], 3%; in assay [14] it was 109%. Besides, the residual activity in assay [15] came out at 100%.

With `Cn1c2ccccc2c2c3c(c4c5ccccc5n(CCC#N)c4c21)CNC3=O`, the residual activity came out at 3% in [1]; 14% in assay [2]; 5% in assay [3]; 47% in [4]; 58% in assay [5]; 2% in [6]. Besides, the residual activity in [7] was determined as 1%; in assay [8], 75%; in assay [10], 16%; in [11], 34%; in [19], 20%; in assay [20], 19%. For the same molecule, the residual activity worked out at 15% in [12], 26% in assay [13], 20% in assay [16] and 11% in assay [17].

Take `O=C1NC(=O)C(c2c[nH]c3ccccc23)=C1c1c[nH]c2ccccc12`: the residual activity in assay [1] stood at 1%; in assay [2] it was 82%; in [3] it was 32%; in [4], 83%; in assay [5], 29%; in assay [6], 80%. Moreover, the residual activity in [7] amounted to 19%; in [9] it was 68%; in assay [10], 78%; in [11], 20%; in [19], 19%; in [20], 4%. In addition, the residual activity in assay [12] is 31%; in assay [13] it was 6%; in assay [16], 76%; in assay [17], 15%.
